Screening results as filed in PubChem.
ALOX12 inh = ALOX12 (human) lipoxygenase inhibition; Potency, µM (series often up to 108 µM), without a hit: top-dose activity change, negative = inhibition, hits mostly inhibitors; hit rate 1.1% among 580,000; P18054; purified 12hLO, xylenol orange hydroperoxide absorbance; AID 1671190; also: potency is read from the fitted curve at half-maximal effect
Target sequence (P18054 whole entry, looked up): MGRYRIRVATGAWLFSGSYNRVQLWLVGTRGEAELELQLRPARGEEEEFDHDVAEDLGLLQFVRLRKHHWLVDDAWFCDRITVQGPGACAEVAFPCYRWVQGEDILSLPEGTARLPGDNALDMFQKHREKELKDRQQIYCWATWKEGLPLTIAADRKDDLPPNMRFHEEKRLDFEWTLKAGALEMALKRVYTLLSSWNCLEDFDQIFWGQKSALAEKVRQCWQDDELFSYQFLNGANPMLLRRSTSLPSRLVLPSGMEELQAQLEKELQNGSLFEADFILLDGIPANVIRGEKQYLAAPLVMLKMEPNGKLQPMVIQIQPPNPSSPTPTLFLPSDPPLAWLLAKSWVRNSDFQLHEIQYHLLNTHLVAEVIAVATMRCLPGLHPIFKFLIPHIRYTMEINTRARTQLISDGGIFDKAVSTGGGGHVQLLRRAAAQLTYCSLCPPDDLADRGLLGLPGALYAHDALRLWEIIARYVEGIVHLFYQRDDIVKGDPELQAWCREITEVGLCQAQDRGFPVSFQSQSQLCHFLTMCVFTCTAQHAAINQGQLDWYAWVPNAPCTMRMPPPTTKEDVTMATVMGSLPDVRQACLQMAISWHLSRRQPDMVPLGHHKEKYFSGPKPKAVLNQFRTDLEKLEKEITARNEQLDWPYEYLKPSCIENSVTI
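Purified human 12hLO (150 nM final) in 25 mM Hepes, 0.01% Triton X-100, pH 7.0 was preincubated 15 min at room temperature with compound. Then 40 uM arachidonic acid was added, 30 min. Hydroperoxide was read by Fe-XO absorbance ratio 573/405 nm.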
IL1B secr inh = inflammasome signaling inhibition, IL-1 beta readout; hit rate 4.7% among 360,000; THP-1 LPS/ATP IL-1B secretion, AlphaLISA, 16 h; stronger effect = lower value; AID 743279; activity change, % at 57.5 µM; in the data active = activity change below about -50%; inconclusive = mostly about -30% to -49%
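Secreted IL-1B measured by AlphaLISA bead assay after 16 h compound exposure of THP-1 cells; compounds (final up to 57.5 uM) added 1 h before LPS (250 ng/mL) and ATP (1.25 mM) stimulation; lower signal means less secretion.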
HT1080NT lethal = kills 2HG-producing HT-1080-NT fibrosarcoma cells. hit rate 1.6% among 360,000. HT-1080-NT fibrosarcoma viability, CellTiter-Glo ATP luminescence, 48 h. Potency, µM (doses to about 46.1 µM), for inactives: at the top dose activity, negative = less viability, most hits filed as cytotoxic;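 also: NT is the 2HG producing partner of a matched IDH1 knockdown line; potency is read from the fitted curve at half-maximal effect; 0% = DMSO-treated cells and -100% = media-only wells without cells; nearly all actives have a fitted effect of over 55% in size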
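A 48-hour cytotoxicity screen used HT-1080-NT cells plated 2 hours before compound delivery. ATP-based CellTiter-Glo luminescence measured viability, normalized to DMSO and no-cell controls.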
DT40 TDP1 no CPT = qHTS for Inhibitors of human tyrosyl-DNA phosphodiesterase 1 (TDP1): qHTS in cells in absence of CPT. DT40 Tdp1-/- hTDP1 cells, no CPT, ATP luminescence, 48 h. Potency, µM (top dose mostly 46.2 µM), for the others: at the top dose activity change, negative = growth inhibition, hits mostly inhibitors. hit rate 15% among 420,000; also: potency is read from the fitted curve at half-maximal effect; nearly all actives have a fitted effect of over 55% in size
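A cellular qHTS used chicken DT40 cells lacking endogenous Tdp1 but carrying stably transfected human TDP1. Compounds were applied without camptothecin, and cell growth kinetics were judged by ATP-dependent luminescence after ≥48 hr.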
TDP1 cell CPT = DT40-hTDP1 cell growth loss with CPT | chicken DT40 Tdp1-/-;hTDP1 cells + 20 nM CPT, ATP luminescence, 48 h | Potency, µM (top dose mostly 46.2 µM), for the others: at the top dose activity change, negative = growth inhibition, usual class: inhibitors | hit rate 12% among 420,000 | AID 686979; also: potency is read from the fitted curve at half-maximal effect; nearly all actives have a fitted effect of over 55% in size
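Cell growth measured by CellTiter-Glo luminescence after a minimum 48 h, 37 C compound exposure with 20 nM CPT in Tdp1-knockout DT40 cells stably expressing hTDP1, seeded 400/well; qHTS titration format.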
HT1080 IDH1KD tx = kills HT-1080 cells with IDH1 knockdown | HT-1080 IDH1 knockdown viability, ATP luminescence, 48 h | Potency, µM (top dose mostly 46.1 µM), for the others: top-dose activity, negative = toxicity, hits mostly cytotoxic | hit rate 2% among 360,000;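 also: potency is read from the fitted curve at half-maximal effect; 0% = DMSO wells and -100% = cell-free medium wells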
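Using the IDH1-knockdown HT-1080 line run in the same batch and compound series as the NT line, viability after 48 h at 37 °C was determined by CellTiter-Glo luminescence and expressed as % activity.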
* marks the source's active call; other numbers are inactive results; ? = inconclusive; · = no result shown; [ ] = remark or other dose. Shown is part of a subset that was picked to be rich in hits. Unless noted, calls follow the shape of the dose curve; as a rule, active = well fitted curve in the direction sought with a large enough effect; inconclusive = small, poorly fitted or top-dose-only effect, or another doubt; inactive = no such curve, though single readings can be large; an effect the other way counts as inactive or inconclusive. Unless noted, % is scaled to controls: 0 for no effect and ±100 for the full control effect.

SMILES	ALOX12 inh	IL1B secr inh	HT1080NT lethal	DT40 TDP1 no CPT	TDP1 cell CPT	HT1080 IDH1KD tx
CC(=O)O[C@@H]1C[C@H]2C(C)=C[C@H]3OC(=O)[C@@H](C)[C@H]3C[C@H]2[C@]1(C)O	-2%	17	11%	3%	20%	11%
Cc1ccc(/C=C/C(=O)c2cc(C)ccc2O)cc1	1%	·	·	·	·	·
Cc1ccsc1CN1CCC(C2CCN(S(C)(=O)=O)CC2)C1 (stereo not drawn)	89%	·	·	·	·	·
OC(CN1CCCCC1)CN(c1ccccc1)c1ccccc1 (stereo not drawn)	12%	-19	-4%	26µM*	?	-10%
CCCOc1ccc(C(=O)C(CN2CCCC2)c2ccccc2)cc1 (stereo not drawn)	-13%	-103*	8.2µM*	5.2µM*	3.7µM*	6.5µM*
Cc1ccc(C(=O)Nc2cccc(C#N)c2)cc1F	2%	·	·	·	·	·
O=C(Cn1c(=O)c2c(ncn2Cc2ccccc2)n(Cc2ccccc2)c1=O)Nc1ccccc1F	-2%	·	·	·	·	·
CCOc1ccccc1/C=C/c1onc(C)c1S(=O)(=O)N1CCC(C(=O)N(CC)CC)CC1	-7%	-11	-18%	16µM*	15µM*	-5%
c1cn2c(Nc3ccc4c(c3)OCCO4)c(-c3ccc(N4CCOCC4)cc3)nc2cn1	0%	-5	-1%	-15%	?	-18%
N#Cc1ccc(/C=C/C(=O)c2ccc3c(c2)OCCO3)cc1	-20%	·	·	·	·	·
CS(=O)(=O)N1CCC[C@@]2(CCN(C(c3ccccc3)c3ccccc3)C2)C1	0%[57.4 µM]	·	·	?	?	·
COc1ccc(-c2[nH]c(-c3ccccc3)nc2SCC(=O)NC2CCCC2)cc1	-5%	?	-1%	21µM*	23µM*	-23%
CC(C)CN(CC(C)C)C(=O)COC(=O)c1c[nH]c2ccccc12	1%	·	·	·	·	·
Cc1noc(/C=C/c2ccco2)c1S(=O)(=O)N1CCC(C(=O)N2c3ccccc3CC2C)CC1 (stereo not drawn)	-29%	?	-1%	18µM*	15µM*	-7%
Cc1cc(C=O)c(C)n1-c1ccc(N2CCCCC2)c([N+](=O)[O-])c1	-24%	?	-21%	21µM*	8.2µM*	-22%
CC(C)C(=O)Nc1c(-c2cccs2)c(=O)c2ccccc2n1C	3%	4	3%[9.24 µM]	-7%	0%	7%
CC1=C(C(=O)OC2CCCCCCC2)C(c2ccc(O)cc2)NC(=O)N1 (stereo not drawn)	?	-55*	?	?	?	5%[9.24 µM]
COc1cc(NC(=O)c2ccc3c(c2)N(C)C2CCCCN2C3=O)cc(OC)c1OC (stereo not drawn)	29%	·	·	·	·	·
CCOC(=O)c1cc2c(=O)n3ccccc3nc2n(Cc2ccco2)c1=NC(=O)c1cccc(OC)c1	-12%	-55*	-15%	?	?	-18%
Cn1c(=O)c2c(nc(NC3CCCCC3)n2CC(O)COc2ccccc2)n(C)c1=O (stereo not drawn)	1%	-5	-2%	23µM*	?	-7%
COc1ccc(OC)c(/C=C2\SC(N3CCCCC3)=NC2=O)c1	?	?	17%	5.8µM*	7.3µM*	8%
CCC(C)[C@H](N)c1nnc(SCC(=O)c2ccc(Cl)cc2)o1 (stereo partly drawn)	?	-5	1%	7.1µM*	4µM*	-5%
CC(=O)c1cccc(NC(=O)CN(c2ccc(C)cc2)S(=O)(=O)c2cccc3nonc23)c1	0%	-8	-11%	?	?	0%
CN1/C(=C\C(=O)CN2CCN(C(c3ccccc3)c3ccccc3)CC2)C(C)(C)c2ccccc21	10µM*	·	·	·	·	·
Cc1cccc(NC(=S)NNc2cccc(Cl)c2)c1	?	-9	23µM*	18µM*	16µM*	?
SMILES	ALOX12 inh	IL1B secr inh	HT1080NT lethal	DT40 TDP1 no CPT	TDP1 cell CPT	HT1080 IDH1KD tx
COc1cc(/C=N/N=C(N)N)ccc1OCc1ccc(Cl)cc1	?	-94*	?	5.8µM*	6.5µM*	?
CN(C(=O)C1CC1)C1CCc2ccccc21 (stereo not drawn)	78%[176 µM]	·	·	·	·	·
O=C1ON=C(c2ccccc2)/C1=C/c1ccc(O)c(O)c1	?	0	-7%	?	?	-18%
C(=NNc1nnn(Cc2ccccc2)n1)c1ccccc1	0%	42	9.2µM*	?	?	18µM*
COc1ccc(-c2oc3ncnc(NCCN4CCOCC4)c3c2-c2ccc(OC)cc2)cc1	·	18	1%	15µM*	?	-1%
OCCOCCn1c(C(CO)Nc2nc(-c3cccc(Br)c3)cs2)nc2ccccc21 (stereo not drawn)	1%	-23	-10%	18µM*	?	-14%
CC(C)Cc1nc2oc3c(NCc4cccnc4)ncnc3c2c2c1CCC2	-18%	26	2%	-11%	-25%	-15%
NC(=O)c1ccc(NC(=O)Cn2ccc3ccc(Cl)cc32)cc1	4%	·	·	·	·	·
Cc1cc(OCC(=O)Nc2sc3c(c2C#N)CC(C)(C)NC3(C)C)c(C(C)C)cc1Cl	33%	7	-3%	16µM*	?	-3%
COc1ccc(-c2cnc3n[nH]c(-c4ccccc4)c3n2)cc1	-4%[176 µM]	·	·	·	·	·
CC1CN(CCCCSc2ccc(Cl)cc2)CC(C)O1 (stereo not drawn)	1.8µM*	-27	-8%	?	21µM*	-4%
O=C(Cn1ccc2ccccc2c1=O)N1CCN(c2cccc(Cl)c2)CC1	-3%	-2	1%	?	-13%	1%
CCOC(=O)N1CCN(C(=O)CN(Cc2ccc(Cl)cc2)S(=O)(=O)c2ccccc2)CC1	-25%	-11	1%	21µM*	?	1%
COc1ccc(-c2noc([C@@H]3Cc4nc[nH]c4CN3Cc3ccc(NC(C)=O)cc3)n2)cc1	96%	·	·	·	·	·
CCOc1ccccc1N1CCN(C(=O)CNC(=O)c2sc3ccccc3c2Cl)CC1	-24%	-21	-3%	23µM*	?	0%
O=c1[nH]c2ccccc2nc1CCc1ccccc1	-2%	26	7%	-9%	-7%	1%
O=C(/C=C/c1cccc(Cl)c1Cl)c1ccc(OC(F)F)cc1OC(F)F	0%	·	·	·	·	·
CCOc1ccccc1CNC(=O)CCc1c(C)nn(-c2ccc(N3CCOCC3)nn2)c1C	-23%	·	·	?	?	·
Cc1ccc(NC2=C(Cl)C(=O)OC2OC(=O)c2ccco2)cc1 (stereo not drawn)	?	-13	?	16µM*	?	10µM*
CC1(C)CC(NC(=O)CCCCC(=O)NC2CC(C)(C)NC(C)(C)C2)CC(C)(C)N1	-10%	·	·	·	·	·
NS(=O)(=O)c1ccc(N/N=C/c2ccsc2)c([N+](=O)[O-])c1	-8%	·	·	·	·	·
O=C(NCC1(N2CCOCC2)CCCCC1)C1CCN(C(=O)c2ccc(Cl)cc2)CC1	-2%	·	·	·	·	·
CCN(CC)CC1CCN(C(=O)c2cc(=O)[nH]c3ccccc23)CC1	59%	·	·	·	·	·
